Inconclusive results are not listed. Calls of active or inactive are those of the source. Unless noted, calls follow the shape of the dose curve; as a rule, active = well fitted curve in the direction sought with a large enough effect in the repeat runs; inconclusive = weak or mixed curves; inactive = no such curve, though single readings can be large; an effect the other way counts as inactive or inconclusive.

Experimental findings from PubChem BioAssay (Tox21) are described below.

A short description of experiment [1]: qHTS assay to identify small molecule antagonists of the glucocorticoid receptor (GR) signaling pathway - cell viability counter screen (AID 720693). Also: nearly all actives have a fitted effect of over 55% in size. Also: potency is read from the fitted curve at half-maximal effect.
A short description of experiment [2]: qHTS assay for identifying genotoxic compounds that show differential cytotoxicity against isogenic chicken DT40 cell lines with known DNA damage response pathways - wild type cell line (AID 743012). Also: nearly all actives have a fitted effect of over 60% in size. Also: potency is read from the fitted curve at half-maximal effect. An outline of the steps:
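Cells (DT40 wild type, 300/well) are treated with DMSO-dissolved compounds after a ~0.5 h pre-incubation and kept 40 h at 37 C/5% CO2. Viability is then measured by CellTiter-Glo luminescence following 30 min at room temperature.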

A short description of experiment [3]: qHTS assay for identifying genotoxic compounds that show differential cytotoxicity against isogenic chicken DT40 cell lines with known DNA damage response pathways - Rev3 mutant cell line (AID 743014). Also: nearly all actives have a fitted effect of over 55% in size. Also: potency is read from the fitted curve at half-maximal effect.
Experiment [4] can be described thus: qHTS assay for identifying genotoxic compounds that show differential cytotoxicity against isogenic chicken DT40 cell lines with known DNA damage response pathways - Rad54/Ku70 mutant cell line (AID 743015). Also: nearly all actives have a fitted effect of over 60% in size. Also: potency is read from the fitted curve at half-maximal effect.
Experiment [5] in a line: qHTS assay to identify small molecule antagonists of the androgen receptor (AR) signaling pathway - cell viability counter screen (AID 743033; also: nearly all actives have a fitted effect of over 45% in size; also: potency is read from the fitted curve at half-maximal effect).
Experiment [6] is described as follows: qHTS assay to identify small molecule antagonists of the androgen receptor (AR) signaling pathway using the MDA cell line - cell viability counter screen (AID 743041; also: nearly all actives have a fitted effect of over 45% in size; also: potency is read from the fitted curve at half-maximal effect). An outline of the steps:
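MDA-kb2 AR-luc cells (MMTV-luciferase, AR/GR responsive) treated with compounds plus R1881 agonist for 16 h at 37C. CellTiter-Fluor added at 15.5 h; fluorescence read after 30 min in the same wells.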

Experiment [7] can be described thus: qHTS assay to identify small molecule antagonists of the thyroid receptor (TR) signaling pathway - cell viability counter screen (AID 743064). Also: nearly all actives have a fitted effect of over 50% in size. Also: potency is read from the fitted curve at half-maximal effect. An outline of the steps: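 Fluorescence from CellTiter-Fluor, added after 23.5 h exposure at 37 °C, reported viability of GH3.TRE-Luc cells co-treated with compound and 1 nM T3. Measured in the same wells as the luciferase TR readout.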

Experiment [8] has as its target Androgen receptor (Homo sapiens) (UniProt P10275). The experiment is described as follows: qHTS assay to identify small molecule agonists of the androgen receptor (AR) signaling pathway (AID 743036; active = well fitted activation curve with a large enough effect in the signal ratio in the repeat runs, with a control signal flat, not every such curve was filed as active; the % refers to the signal ratio). Summed up:
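Fluorescence from a beta-lactamase FRET substrate served as read-out in AR-UAS-bla GripTite HEK293 cells. Cells were treated with DMSO-dissolved compounds for 16 h at 37C, then with LiveBLAzer B/G substrate for 2 h at room temperature.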

Experiment [9] shares this target. Briefly: qHTS assay to identify small molecule agonists of the androgen receptor (AR) signaling pathway using the MDA cell line (AID 743040; also: nearly all actives have a fitted effect of over 20% in size). An outline of the steps: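 MDA-kb2 breast carcinoma cells carrying MMTV-luciferase (responsive to AR and GR), plated 5 h then treated 16 h with compounds at 37C, 0% CO2. Read-out was ONE-Glo luminescence after 30 min at room temperature.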

For experiment [10] the target is unchanged. The experiment is described as follows: qHTS assay to identify small molecule antagonists of the androgen receptor (AR) signaling pathway using the MDA cell line (AID 743042; also: nearly all actives have a fitted effect of over 55% in size; also: potency is read from the fitted curve at half-maximal effect). An outline of the steps:
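MDA-kb2 breast carcinoma cells carrying MMTV-luciferase (AR/GR responsive) were co-treated with compounds and the agonist R1881 for 16 h at 37C. Inhibition read as ONE-Glo luminescence; CellTiter-Fluor fluorescence measured in parallel for cytotoxicity.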

Androgen receptor (Homo sapiens), sequence (P10275 whole entry, looked up): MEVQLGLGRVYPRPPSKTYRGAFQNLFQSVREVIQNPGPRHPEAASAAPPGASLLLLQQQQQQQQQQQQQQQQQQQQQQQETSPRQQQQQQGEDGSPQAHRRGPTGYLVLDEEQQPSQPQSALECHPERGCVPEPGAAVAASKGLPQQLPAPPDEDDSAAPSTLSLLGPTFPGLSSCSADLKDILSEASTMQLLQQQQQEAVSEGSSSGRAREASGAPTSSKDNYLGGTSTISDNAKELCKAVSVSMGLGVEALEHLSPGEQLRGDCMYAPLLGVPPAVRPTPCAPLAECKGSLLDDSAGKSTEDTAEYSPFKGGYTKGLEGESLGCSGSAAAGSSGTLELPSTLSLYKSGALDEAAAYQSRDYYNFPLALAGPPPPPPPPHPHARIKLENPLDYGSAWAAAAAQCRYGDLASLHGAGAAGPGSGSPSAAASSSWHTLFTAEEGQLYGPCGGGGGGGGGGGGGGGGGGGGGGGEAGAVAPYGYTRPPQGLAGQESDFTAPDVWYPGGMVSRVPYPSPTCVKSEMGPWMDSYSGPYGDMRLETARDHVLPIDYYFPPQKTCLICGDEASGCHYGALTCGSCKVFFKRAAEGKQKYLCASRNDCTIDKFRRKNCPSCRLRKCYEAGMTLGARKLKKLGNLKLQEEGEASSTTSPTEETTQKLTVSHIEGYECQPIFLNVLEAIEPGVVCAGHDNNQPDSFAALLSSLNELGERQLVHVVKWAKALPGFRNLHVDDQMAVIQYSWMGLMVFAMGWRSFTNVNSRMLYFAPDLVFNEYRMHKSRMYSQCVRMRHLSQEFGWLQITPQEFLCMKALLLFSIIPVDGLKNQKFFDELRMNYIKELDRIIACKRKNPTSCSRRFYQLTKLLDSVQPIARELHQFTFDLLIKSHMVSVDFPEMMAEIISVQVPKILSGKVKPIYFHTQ

For the compound `CC=C(Cl)Cl`, the Potency result in [1], in experiment [2], in experiment [3], in [4], in experiment [5] and in experiment [6] was “inactive” throughout. For the same compound, the Potency result in [7] was “inactive”.

Take `Cc1cscn1`: the Potency entry in experiment [1], in experiment [2], in experiment [3], in experiment [4], in experiment [5] and in experiment [6] was “inactive” throughout. Besides, the Potency entry in experiment [10] and in experiment [7] was “inactive” each time. The outcome in experiment [8] and in experiment [9] was inactive.

On to `COc1cc(C(=O)NC2CCN(C)CC2)ccc1Nc1ncc2c(n1)N(C1CCCC1)CC(F)(F)C(=O)N2C`, for which the Potency is 22.5 µM (active) in experiment [1]; 0.0044 µM (active) in experiment [2]; 0.0025 µM (active) in experiment [3]; 0.0056 µM (active) in [4]; 15.9 µM (active) in [5]; 62.8 µM (active) in [6]. For the same compound, in [9], the call was inactive.

In the case of `CC(C)COCC(CN(Cc1ccccc1)c1ccccc1)N1CCCC1` (configuration not stated), the Potency result in experiment [1], in experiment [5] and in experiment [6] was “inactive” each time. Moreover, the Potency in [2] is 5.31 µM (active); in experiment [3] it was 8.41 µM (active); in [4], 7.5 µM (active).

Regarding `N#CCCN(CCO)CCO`, the Potency result in [1], in experiment [2], in experiment [3], in [4], in [5] and in experiment [6] was “inactive” each time.

As for `NC(=O)c1ccncc1`, the Potency entry in experiment [1], in experiment [2], in experiment [3], in experiment [4], in experiment [5] and in [6] was “inactive” each time. Besides, the Potency result in experiment [10] and in [7] was “inactive” throughout. Besides, the call in experiment [8] and in experiment [9] was inactive.

Regarding `C=CC(C)(CCC=C(C)C)OC(=O)CC(C)C` (configuration not stated), the Potency entry in [1], in experiment [2], in experiment [3], in experiment [4], in [5] and in experiment [6] was “inactive” throughout. In [7], the Potency result is “inactive”.

With `CC(=O)Oc1ccc([N+](=O)[O-])cc1CCl`, the Potency result in experiment [1] and in [5] was “inactive” throughout. The Potency is 8.63 µM (active) in experiment [2]; 1.72 µM (active) in experiment [3]; 3.86 µM (active) in [4]; 54.5 µM (active) in [6]; 30.6 µM (active) in experiment [7].

As for `Cc1ccco1`, the Potency result in experiment [1], in experiment [2], in [3], in [4], in [5] and in [6] was “inactive” in each case. The Potency result in [7] was “inactive”.

On to `CC(=O)OCC(=O)NCCCOc1cccc(CN2CCCCC2)c1`, for which the Potency result in [1], in experiment [2], in experiment [3], in experiment [4], in experiment [5] and in experiment [6] was “inactive” throughout. Further, the Potency result in experiment [10] is “inactive”. Also, the compound was called inactive in [8] and in experiment [9].

Turning to `Cc1ccccc1S`, the Potency entry in experiment [1], in experiment [5] and in [6] was “inactive” each time. Also, the Potency in experiment [2] is 34.6 µM (active); in experiment [3], 27.5 µM (active); in [4], 38.9 µM (active).

As to `Oc1ccc(Cl)c2cccnc12`, the Potency entry in experiment [1] is “inactive”. The Potency is 2.98 µM (active) in [2]; 4.22 µM (active) in experiment [3]; 6.68 µM (active) in experiment [4]; 13.4 µM (active) in experiment [5]; 9.44 µM (active) in [10]; 7.5 µM (active) in experiment [7]. Further, the compound was classed as inactive in experiment [8] and in [9].

Turning to `CC1(C)S[C@@H]2[C@H](NC(=O)C(c3ccccc3)S(=O)(=O)O)C(=O)N2[C@H]1C(=O)O` (some centres not stated), the Potency entry in experiment [1], in [2], in experiment [3], in experiment [4], in [5] and in [6] was “inactive” each time. Further, in experiment [7], the Potency result was “inactive”.

Turning to `CCOC(=O)c1ccc(I)cc1`, the Potency entry in [1], in [2], in experiment [3], in experiment [4], in experiment [5] and in experiment [6] was “inactive” in each case.

Regarding `C[C@]1(Cn2ccnn2)[C@H](C(=O)O)N2C(=O)C[C@H]2S1(=O)=O`, the Potency entry in experiment [1], in experiment [2], in [3], in experiment [4], in [5] and in [6] was “inactive” each time. In addition, the Potency entry in [7] was “inactive”.

Consider `C=COCC(C)C`, for which the Potency result in experiment [1], in experiment [2], in experiment [3], in experiment [4], in [5] and in experiment [6] was “inactive” throughout. The Potency entry in [7] was “inactive”.

For `CCCCCCCC/C=C\CCCCCCCCCCCC(=O)O`, the Potency entry in [1], in experiment [2], in experiment [3], in experiment [4], in experiment [5] and in [6] was “inactive” each time. Moreover, the Potency result in [10] and in experiment [7] was “inactive” throughout.

As for `CCC1CO1` (configuration not stated), the Potency result in experiment [1], in [2], in experiment [3], in experiment [4], in experiment [5] and in experiment [6] was “inactive” throughout. Besides, in experiment [7], the Potency result was “inactive”.

Turning to `O=C(OC(=O)c1ccccc1)c1ccccc1`, the Potency result in [1], in [2], in experiment [3], in experiment [4], in experiment [5] and in [10] was “inactive” in each case. For the same compound, the Potency entry in experiment [7] was “inactive”. In addition, the compound was called inactive in experiment [9].

As for `CCCCCCCC/C=C\CCCCCCCCO`, the Potency entry in experiment [1], in experiment [2], in [3], in experiment [4], in experiment [5] and in experiment [6] was “inactive” in each case. The Potency result in [7] was “inactive”.

Regarding `c1csc(SSc2cccs2)c1`, the Potency result in [1], in [6] and in [7] was “inactive” throughout. For the same compound, the Potency is 12.2 µM (active) in experiment [2], 6.86 µM (active) in experiment [3], 10.9 µM (active) in experiment [4] and 38.9 µM (active) in experiment [5].

On to `C=C1CCC2CC1C2(C)C` (configuration not stated), for which the Potency result in [1], in experiment [2], in [3], in experiment [4], in experiment [5] and in experiment [6] was “inactive” in each case. The Potency result in experiment [7] was “inactive”.

As to `CN1C[C@H](C(=O)N[C@]2(C)O[C@@]3(O)[C@@H]4CCCN4C(=O)[C@H](Cc4ccccc4)N3C2=O)C[C@@H]2c3cccc4[nH]cc(c34)C[C@H]21`, the Potency entry in [1], in experiment [5] and in experiment [6] was “inactive” each time. Further, the Potency in [2] is 23.7 µM (active); in [3], 29.8 µM (active); in experiment [4], 16.8 µM (active); in experiment [7] it was 21.1 µM (active).

In the case of `CN1CC(=O)N2[C@H](c3ccc4c(c3)OCO4)c3[nH]c4ccccc4c3C[C@@H]2C1=O`, the Potency entry in experiment [1], in experiment [2], in experiment [3], in [4], in experiment [5] and in experiment [6] was “inactive” in each case.

On to `CCn1cc(C(=O)O)c(=O)c2cc(F)c(N3CCNCC3)cc21`, for which the Potency entry in [1], in [2], in [3], in experiment [4], in experiment [5] and in experiment [6] was “inactive” in each case. In experiment [7], the Potency result was “inactive”.
